CatL block: inhibitors of human cathepsin L | P07711 | purified cathepsin L, fluorogenic substrate, fluorescence | inhibition, %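 (tested at 10 µM)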 | 58,000 tested, 0.17% active | AID 460; in the data active means inhibition above about 45%;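 further: 0% = enzyme with no compound and 100% = no enzyme blank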
Target sequence (P07711 114-288 limits assumed): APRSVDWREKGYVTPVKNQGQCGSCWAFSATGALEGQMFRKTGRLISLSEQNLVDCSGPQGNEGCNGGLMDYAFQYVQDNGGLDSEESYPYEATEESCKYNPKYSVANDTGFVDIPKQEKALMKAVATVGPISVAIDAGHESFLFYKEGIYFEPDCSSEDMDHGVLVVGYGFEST
Target sequence (P07711 292-333 limits assumed): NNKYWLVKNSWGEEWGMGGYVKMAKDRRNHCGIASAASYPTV
Cathepsin G inh: inhibitors of human cathepsin G | inhibition, % at 5 µM (by protocol) | purified enzyme, AMC-tetrapeptide fluorescence, pooled mixtures | AID 581 | 62,000 tested, 0.2% active | P08311;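 active means inhibition above 20% in each of the two mixture wells holding the compound; inactive means inhibition of 20% or less in either well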;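 further: 0% = enzyme control without mixture and 100% = blank lacking enzyme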
Target sequence (P08311 21-244 limits assumed): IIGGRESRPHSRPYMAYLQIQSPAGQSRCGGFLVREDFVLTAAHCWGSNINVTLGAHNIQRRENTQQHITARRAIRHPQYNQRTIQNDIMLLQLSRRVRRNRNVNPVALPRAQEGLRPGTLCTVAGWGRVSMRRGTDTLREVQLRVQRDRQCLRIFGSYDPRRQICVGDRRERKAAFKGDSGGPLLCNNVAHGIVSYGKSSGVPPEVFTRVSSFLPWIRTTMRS
CatB block: blocks human cathepsin B protease activity; P07858; inhibition, %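 (tested at 10 µM)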; 63,000 tested, 0.1% active; AID 453; purified cathepsin B, fluorogenic substrate, fluorescence; in the data active means inhibition above about 21%;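 further: 0% = enzyme with no compound and 100% = no enzyme blank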
CatB mix inh: inhibitors of human cathepsin B in compound mixtures | P07858 | Purified cathepsin B, AMC dipeptide fluorescence | inhibition, %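 (ten-compound pools at 5 µM per compound and 50 µM total)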 | 62,000 tested, 0.06% active | AID 488; in the data active means inhibition above about 22%, passing the limit was not always enough;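 further: 0% = enzyme without compound and 100% = no enzyme blank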
CatS block: human cathepsin S inhibition; P25774; recombinant cathepsin S, AMC dipeptide fluorescence, pooled mixtures; inhibition, %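 (tested at 5 µM per compound within 10-compound mixtures)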; 62,000 tested, 0.06% active; AID 501; in the data active means inhibition above about 32%, passing the limit was not always enough;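 further: 0% = enzyme without compound and 100% = blank without enzyme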
Target sequence (P25774 115-331 limits assumed): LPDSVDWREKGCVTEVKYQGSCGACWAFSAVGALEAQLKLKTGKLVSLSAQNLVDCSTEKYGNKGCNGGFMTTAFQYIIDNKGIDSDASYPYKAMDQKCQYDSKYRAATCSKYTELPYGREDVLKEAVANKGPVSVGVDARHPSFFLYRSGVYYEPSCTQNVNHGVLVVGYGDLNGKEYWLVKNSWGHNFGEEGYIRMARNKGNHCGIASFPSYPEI
C1s inh: human complement C1s inhibition; P09871; purified C1s, fluorogenic AMC substrate, pooled mixtures; mean inhibition % of two 10-compound mixtures (active compounds read high), % at 5 µM (by protocol); 62,000 tested, 0.16% active; AID 538;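 active means inhibition above 20% in each of the two 10-compound mixture wells holding the compound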;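 further: 0% = enzyme wells lacking compound mixture and 100% = no-enzyme blank wells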
* hit, by the source's call; / = no result given. Most compounds without a hit are left out; they make up all but 0.58% or so of the library.

SMILES | CatL block | Cathepsin G inh | CatB block | CatB mix inh | CatS block | C1s inh
COc1ccc(NC2=NCCC(=O)N2Cc2cccs2)cc1 | 0.4 | 9.7 | 0.2 | -2.2 | -2.9 | 2.6
Cc1cccn2c(=O)c3cc(C(=O)N4CCc5ccccc5C4)n(C)c3nc12 | / | 6.8 | 4.8 | 1.2 | -11.6 | -25.5
CCN(CC(=O)NCc1ccc(F)cc1)CC(O)COCc1cccc(OC)c1 (centres undefined) | -4.0 | -2.6 | -1.6 | 0.8 | 4.9 | -6.4
Nc1nonc1-c1nc2ccccc2n1Cc1ccccc1 | 39.2 | -7.3 | 4.7 | 42.8* | -1.5 | -26.4
CCN(C(=O)COc1cc(=O)n(CC)c2ccccc12)c1cc(Cl)ccc1OC | / | -1.5 | 2.7 | 0.8 | -1.7 | -1.8
Cc1cc(C)c2nc(Nc3nc(C)cc(=O)[nH]3)nc(C)c2c1 | / | 7.1 | -1.9 | 0.4 | 2.4 | 6.8
COc1cccc(-c2cc(C(=O)NCCc3ccccc3)no2)c1 | 15.0 | 22.3* | -0.4 | 5.8 | -2.3 | 15.5
CCCCOc1ccc(C2C3CN(C(=O)OCC)CC=C3C(C#N)=C(N)C2(C#N)C#N)cc1OC (centres undefined) | 60.5* | 13.2 | 1.7 | 7.2 | 11.2 | 9.7
O=C(CCSc1nccn1Cc1ccccc1)N1CCOCC1 | 11.2 | 21.8* | 3.7 | 5.6 | 17.1 | 17.8
Cc1ccc(-n2c(SCC(=O)N3CCCC3)nc3c(c2=O)SCC3)cc1 | 18.4 | 11.0 | -0.8 | 3.4 | 9.8 | 20.9*
CSc1nc(-c2ccco2)nn1C(=O)c1ccc(C)cc1 | / | 62.5* | 1.0 | 4.5 | -3.0 | 67.5*
CCOC(=O)c1ccccc1NC(=O)Cn1c(-c2nonc2N)nc2ccccc21 | 43.5 | 7.1 | 58.6* | 4.6 | -4.8 | 10.7
C/C(N)=C(/C#N)C(=O)CSc1nnnn1-c1ccc(C)cc1C | -9.9 | 14.6 | -1.6 | 6.7 | -4.6 | 5.4
O=C(CSc1nnc(-c2ccccc2)n1Cc1ccccc1)N1CCOCC1 | -0.8 | 8.2 | 5.3 | 4.2 | -0.1 | 3.2
O=S(=O)(Nc1nnc(-c2ccccc2)s1)c1ccc(Cl)cc1 | 104.7* | 7.8 | 6.7 | 8.4 | -0.9 | 12.4
CC(C)N1C(=O)CCC1C(=O)NCc1ccccc1Cl (centres undefined) | / | -1.0 | 0.7 | 1.4 | -1.2 | -1.1
Nc1nonc1-c1noc(N2CCCCC2)n1 | 36.2 | 4.6 | 23.9* | 6.2 | 0.0 | 2.4
COc1ccc(OC)c(C2/C(=C(\O)c3c(C)nc4ccccn34)C(=O)C(=O)N2CCCN(C)C)c1 (centres undefined) | 14.8 | 7.6 | -0.4 | -1.9 | 12.4 | -4.5
COc1cc(NC(=O)c2cccs2)c(OC)cc1NC(=O)CCn1nnc2ccccc21 | 9.6 | 15.2 | 6.2 | 4.4 | -1.9 | 21.0*
COc1ccc(S(=O)(=O)Nc2nnc(C(C)(C)C)s2)cc1 | / | 3.8 | -2.9 | -4.3 | 0.7 | 2.1
CCc1nn(C(C)C(=O)N2CCc3ccccc3C2)c(=O)c2cc3occc3n12 (centres undefined) | 21.8 | -5.7 | 5.8 | 1.4 | 13.0 | -38.8
COc1cccc(C2=CC(c3cccc(OC)c3OC(F)F)n3nnnc3N2)c1 (centres undefined) | 17.1 | -3.3 | 5.6 | 2.7 | 12.7 | -17.3
C=CC(=C)CC(NC)c1ccccc1 (centres undefined) | 53.4* | 4.6 | 3.3 | -1.4 | -4.6 | 4.2
Nc1nncn1C(=O)c1ccccc1Cl | 11.0 | 10.4 | 3.3 | 1.5 | 11.4 | 5.5
Nc1nc2n(n1)C1(CCCCC1)C1=C(CCCC1)N2 | 3.7 | -8.0 | 39.1* | 68.9* | 12.5 | -19.9
SMILES | CatL block | Cathepsin G inh | CatB block | CatB mix inh | CatS block | C1s inh
O=C(NCc1cccnc1)c1ccc2c(c1)OCO2 | 6.3 | -13.9 | 2.1 | 7.4 | 16.3 | -41.9
O=C(Nc1ccc(Nc2ccccc2)cc1)C1CC1 | 7.3 | 6.3 | 21.6* | -7.7 | -5.5 | -24.3
O=C(C1CC1)N1CCc2cc(S(=O)(=O)N(CCO)Cc3ccccc3)ccc21 | -2.9 | -3.6 | 2.2 | 3.6 | -4.5 | 3.2
Cc1ccc2c(c1)CC1(CN2C)C(=O)OC2(CCCCC2)OC1=O | -3.2 | 6.7 | 0.0 | -2.5 | 8.2 | 2.3
Cn1c(=O)c2c(nc(N3CCN(Cc4ccccc4)CC3)n2CCSc2ncccn2)n(C)c1=O | 5.1 | 9.4 | 1.2 | 4.7 | 0.1 | 13.8
COc1nc(N2CCCCCC2)nc(N2CCCCCC2)n1 | 0.9 | -9.2 | 3.5 | 3.3 | -4.2 | 26.2
Nc1nonc1-c1noc(CCCOc2ccc(Cl)cc2Cl)n1 | -5.3 | 8.8 | 1.2 | 2.3 | -8.0 | 11.2
Cn1c(CN2CCOCC2)c(C#N)c2ccccc21 | 2.5 | -3.1 | -4.8 | 2.1 | 6.5 | 1.3
COc1ccc(C(=O)C(OC(=O)CNC(=O)c2ccco2)c2ccccc2)cc1 (centres undefined) | 67.7* | -7.8 | 21.3* | 11.8 | -1.8 | -12.5
CCN(CC)C(=O)CSc1nnc([C@@H](N)Cc2ccccc2)o1 | 82.6* | 1.7 | -1.6 | -1.2 | 1.4 | -5.7
COc1ccc(CCNC(=O)Cn2cnc3c(cnn3-c3ccccc3Cl)c2=O)cc1OC | 14.1 | 9.4 | -1.6 | 4.4 | 14.9 | 12.4
COc1nc(N(C#N)CC(N)=O)nc(N2CCCC2)n1 | 0.6 | -0.1 | 36.7* | 23.3* | -3.9 | -1.4
CCCCn1c(-c2cc(Cl)ccc2OC)n[nH]c1=S | 8.5 | 9.9 | 1.5 | 4.0 | 20.6 | 42.9*
Cc1cc(NC(=O)c2noc3c2CCc2ccccc2-3)no1 | 6.0 | 95.5* | 1.0 | 1.2 | 8.4 | -12.8
Cc1ccccc1Cn1nc(C)c(NC(=O)c2noc3c2CCc2ccccc2-3)c1C | 2.0 | 72.0* | 0.8 | -0.1 | 7.1 | 5.5
Cc1ccc(C2NC(=O)c3c(sc4c3CCN(C)C4)N2)s1 (centres undefined) | 55.0* | 7.0 | 1.8 | -0.4 | -3.3 | 7.7
CC(=O)Nc1ccc(NC(C)=O)s1 | 11.8 | 10.5 | 5.3 | 5.6 | 18.0 | 56.4*
O=C(Nc1ccc2oc(=O)ccc2c1)c1cccnc1 | 3.8 | 15.8 | 0.4 | 4.7 | 2.2 | 23.4*
COc1cc(C)c(S(=O)(=O)n2ccc(C)n2)cc1C | 13.3 | 9.6 | 2.6 | -1.8 | -1.4 | 17.2
CCOc1cc2[nH]c(=O)n(CCCCC(=O)NC3CCCCC3)c(=O)c2cc1OCC | 5.4 | 6.6 | 5.0 | -1.8 | -2.6 | 6.3
O=c1c(-c2ccco2)[n+]([O-])c2ccccc2n1OCc1ccccn1 | 8.9 | 19.9 | -0.5 | 6.6 | 13.9 | 28.9*
CSc1nc(-c2ccco2)nn1S(=O)(=O)c1ccc(C)cc1 | / | 8.8 | -2.1 | 4.2 | -1.9 | -5.5
CCc1nc(SCc2ccc(C(=O)OC)o2)c2c(=O)n(C)c(=O)n(C)c2n1 | / | 10.4 | -0.1 | 4.0 | 4.7 | 9.0
Cc1cc(NC(=O)c2cccc(S(=O)(=O)N3CCCCCC3)c2)n(-c2ccccn2)n1 | -4.5 | 42.3 | 0.2 | -1.8 | -4.4 | 43.0*
O=C1CS/C(=N\C(=O)N2c3ccccc3Sc3ccccc32)N1 | 7.5 | 10.2 | 1.5 | 5.9 | 6.1 | 8.9
COc1ccc(Cl)cc1C(=O)NCC(C)C | 9.9 | 0.9 | 5.5 | -1.3 | 8.0 | -19.3
Cc1ccc(S(=O)(=O)NC(CC(=O)N2CCc3ccccc32)c2ccco2)cc1 (centres undefined) | 25.8 | 12.4 | 1.2 | 6.2 | 10.0 | 13.2
CC(C)(C)C(=O)/C(C#N)=c1\s/c(=C\c2ccncc2)c(=O)n1CCCN1CCOCC1 | -0.3 | -0.2 | 3.0 | 1.5 | 0.6 | 1.7
